From PubChem BioAssay (EPA / NIEHS) come the findings set out here.

Calls of active or inactive are those of the source. The calls were made as follows: active = hit-call score of the fitted dose curve at least 0.9, where 1 is the maximum; inactive = score below 0.9.

The first assay deals with Heat shock factor protein 1 (Homo sapiens) (UniProt Q00613). The assay can be described thus: ATG_HSE_CIS: Attagene CIS-FACTORIAL HepG2 Assay for human Heat Shock Transcription Factor 1 (HSE) (AID 2282953). The settings on record: HepG2 HSE cis-reporter, Attagene RNA transcription; actives raise or lower the signal. In a few lines: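 Reporter mRNA induction in HepG2 is measured 24 h after dosing, using transiently transfected multiplexed cis-regulated reporter units. Signal comes from capillary electrophoresis of labelled RT-PCR products, with DMSO as negative control.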
Heat shock factor protein 1 (Homo sapiens), sequence (Q00613 whole entry, looked up): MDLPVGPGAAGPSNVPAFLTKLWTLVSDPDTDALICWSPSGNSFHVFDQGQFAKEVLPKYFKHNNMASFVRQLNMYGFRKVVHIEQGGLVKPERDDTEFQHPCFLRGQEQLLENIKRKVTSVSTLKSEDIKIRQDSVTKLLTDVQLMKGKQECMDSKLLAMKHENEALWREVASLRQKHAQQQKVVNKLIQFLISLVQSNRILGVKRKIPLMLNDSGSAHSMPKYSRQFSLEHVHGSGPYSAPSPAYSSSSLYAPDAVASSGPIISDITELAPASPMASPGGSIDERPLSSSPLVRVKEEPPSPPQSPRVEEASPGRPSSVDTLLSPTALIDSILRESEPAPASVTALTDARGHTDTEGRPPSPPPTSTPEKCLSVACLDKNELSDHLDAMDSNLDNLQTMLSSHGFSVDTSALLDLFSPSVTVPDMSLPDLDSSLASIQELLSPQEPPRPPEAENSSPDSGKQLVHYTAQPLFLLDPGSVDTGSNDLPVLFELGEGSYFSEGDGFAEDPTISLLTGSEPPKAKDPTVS
For the compound `NNC(N)=S`, the outcome was inactive.
Same read-out and setting: then `c1cc2c3c(cccc3c1)CC2`, with “inactive”; and `c1ccc2c(c1)Nc1ccccc1S2`, with “inactive”.
On the same count and under the same terms, the result for `Cc1ccc([N+](=O)[O-])cc1C` reads “inactive”; that for `CC(C)(C)c1ccc(O)cc1`, “inactive”.

Test system in the next assay: not listed separately
Description: ATG_MRE_CIS: Attagene CIS-FACTORIAL HepG2 Assay for human Metal Responsive Element (MRE) (AID 2282954). Particulars: HepG2 MRE cis-reporter transcription, Attagene multiplex; actives raise or lower the signal. The gist of the method: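 Readout: capillary electrophoresis of 6-FAM-labelled, HpaI-digested RT-PCR reporter products. System: HepG2 cells carrying transient multiplexed cis reporters, dosed 24 h. Analysis: bidirectional fit, DMSO baseline.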
As for `ClC(Cl)(Cl)c1ccccc1`, the compound was called inactive.
On the same count and under the same terms, the result for `CCOP(=S)(Oc1ccc([N+](=O)[O-])cc1)c1ccccc1` (stereo unspecified) reads “inactive”; that for `CCCCN(CCCC)SN(C)C(=O)Oc1cccc2c1OC(C)(C)C2`, “inactive”; that for `Nc1ccc2ccccc2c1`, “inactive”.
On the same count and under the same terms, then `O=C(O)C1C(C(=O)O)C2(Cl)C(Cl)=C(Cl)C1(Cl)C2(Cl)Cl` (stereo unspecified), with “inactive”.
The same measure, in the same setting: then `Cc1cccc(N)c1`, with “inactive”; and `CCCCOCCOP(=O)(OCCOCCCC)OCCOCCCC`, with “inactive”.
Consider `CN(C)C(=O)Cl`, for which the result was inactive.
Still for that read-out and setting: then `O=C(O)C(Cl)Cl`, with “inactive”.
Still for that read-out and setting: the result for `CCOS(=O)(=O)OCC` reads “inactive”.
Still for that read-out and setting: the result for `OCC1CO1` (stereo unspecified) reads “inactive”.
With `CCCCN(CCCC)N=O`, the call was inactive.
Turning to `CSC(C)(C)C=NO`, the compound was called inactive.
Still for that read-out and setting: the result for `CCCCCCCc1ccc(O)cc1` reads “inactive”.
The same measure, in the same setting: then `CCN(CC)c1ccccc1`, with “inactive”.
`Nc1cc2c3c(c1)C(c1ccccc1)=N[C@@H](NC(=O)c1cccnc1)C(=O)N3CC2`: the AC50 was 71.5 µM (active).
Consider `O=C(O)CF`, for which the result was inactive.
The same measure, in the same setting: then `Nc1ccc(Cl)cc1`, with “inactive”.
The same measure, in the same setting: then `CC(Cl)(Cl)C(=O)O`, with “inactive”.
Still for that read-out and setting: the result for `CCOP(=S)(OCC)SCS(=O)(=O)CC` reads “inactive”.
On to `CCOC(=O)c1ccccc1C(=O)OCC`, for which the compound was called inactive.
On the same count and under the same terms, then `CCC1(c2ccccc2)C(=O)N=C(O)NC1=O` (stereo unspecified), with “inactive”; and `O=C(CBr)OCc1ccccc1`, with “inactive”.
Still for that read-out and setting: then `Cc1ccc(O)cc1C`, with “inactive”; and `c1ccc(OP(Oc2ccccc2)Oc2ccccc2)cc1`, with “inactive”.
As to `O=[N+]([O-])c1ccccc1`, the compound was called inactive.

A word on the AC50: it is the midpoint of the concentration-response curve, whichever way the signal moves.
